Test results reported in PMC10726135, “HNF4α isoforms regulate the circadian balance between carbohydrate and lipid metabolism in the liver”.
In all, about 18,000 sequences were measured (“log2 normalized intensity”: median about 0.36, highest 2% from about 7.3 on). Many of the other results were omitted from the sample, so the highest values are more common in it than they were.

Biological target: T1, HNF4alpha8 (COS-7 nuclear extract) (Homo sapiens, UniProt P41235-5 1-452)
T1 sequence: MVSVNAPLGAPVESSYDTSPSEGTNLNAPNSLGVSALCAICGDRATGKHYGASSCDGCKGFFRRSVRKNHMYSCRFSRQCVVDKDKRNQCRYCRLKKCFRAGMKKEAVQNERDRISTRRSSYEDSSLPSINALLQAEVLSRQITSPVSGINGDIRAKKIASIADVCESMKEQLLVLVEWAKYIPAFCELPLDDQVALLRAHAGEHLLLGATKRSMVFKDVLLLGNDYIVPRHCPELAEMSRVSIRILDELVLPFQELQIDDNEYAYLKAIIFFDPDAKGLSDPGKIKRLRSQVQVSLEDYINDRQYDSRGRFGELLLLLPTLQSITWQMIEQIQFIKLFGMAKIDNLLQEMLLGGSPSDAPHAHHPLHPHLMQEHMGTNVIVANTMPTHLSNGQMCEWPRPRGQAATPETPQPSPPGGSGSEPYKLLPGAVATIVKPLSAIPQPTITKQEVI
Experiment: protein-binding microarray; COS-7 nuclear extract on double-stranded Agilent 4x180k PBM; binding buffer, salt, pH and temperature not given in the material; high values mean tight binding
Settings: chain copies: 2; label: 3' end of strand 1 on the slide; dsDNA, one strand shown
Outline: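 Binding signal is the background-corrected, normalized gProcessedSignal calculated by Agilent software. It was measured by applying nuclear extracts of COS-7 cells transiently transfected with a human HNF4α isoform expression vector to a custom Agilent SurePrint G3 4x180k array of ~44,000 double-stranded ~60-nt test sequences in quadruplicate, then imaging bound HNF4α on an Agilent G2565CA scanner at 2-µm resolution.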

Row | Sequence | binding signal
1 | ATTCTTTGCCATGACCTTTGAAGCCCAGAAGCCTAGGGAGATTAGAGTATCGGTCGA | 5.57 log2 normalized intensity
2 | ACTCAGGCATTCTGACCTTTGTCTCCAGGCGCCTAGGGAGATTAGAGTATCGGTCGA | 6.52 log2 normalized intensity
3 | CAGAAGCAATCACAAGGAATGCCCTTATCTGCCTAGGGAGATTAGAGTATCGGTCGA | 2.11 log2 normalized intensity
4 | TCTTCAAGGAGGTGAACTTTGAGACTATCCGCCTAGGGAGATTAGAGTATCGGTCGA | 5.2 log2 normalized intensity
5 | CAGAGGACAGGTTTCCTGAGTTACAGATAAGCCTAGGGAGATTAGAGTATCGGTCGA | -0.778 log2 normalized intensity
6 | CCCATCCCAGAGGTCAAACTATCTGAGGTGGCCTAGGGAGATTAGAGTATCGGTCGA | 1.93 log2 normalized intensity
7 | ACATCTTGATTTAGCCCAGTGAGACCCATTGCCTAGGGAGATTAGAGTATCGGTCGA | 0.922 log2 normalized intensity
8 | CTGCTTTTGGAATTTGACCTCATTTGCTCCGCCTAGGGAGATTAGAGTATCGGTCGA | 6.52 log2 normalized intensity
9 | AGAGAGTTCTATGGGATGACCTTTGAGCAAGCCTAGGGAGATTAGAGTATCGGTCGA | 7.89 log2 normalized intensity
10 | GTCAAGTAGAGACCTGTCTTCCTGGTGACCGCCTAGGGAGATTAGAGTATCGGTCGA | 2.25 log2 normalized intensity
11 | ATGCACGTGCTCCAGGAGGGGAGGAGGGTCGCCTAGGGAGATTAGAGTATCGGTCGA | 3.4 log2 normalized intensity
12 | TATGTGCTGACTGACTCCTGTTACTTCCACGCCTAGGGAGATTAGAGTATCGGTCGA | 0.0957 log2 normalized intensity
13 | CACTGGGCTGATGACCTTTGACTGAGATGGGCCTAGGGAGATTAGAGTATCGGTCGA | 5.81 log2 normalized intensity
14 | TCAGTTTGGCTCTTATGTCCCTCCTGACCTGCCTAGGGAGATTAGAGTATCGGTCGA | 3.83 log2 normalized intensity
15 | TCATTTCTGCTTGCAACCAAAGGAGTCCTGGCCTAGGGAGATTAGAGTATCGGTCGA | -0.447 log2 normalized intensity
16 | TTTTAAATACCTTTTTGGGACTGATAACTTGCCTAGGGAGATTAGAGTATCGGTCGA | 1.23 log2 normalized intensity
17 | ATGCCAGATGACCTTTGCCCTTGACTTTTTGCCTAGGGAGATTAGAGTATCGGTCGA | 9.28 log2 normalized intensity
18 | AAGCTTCACAAAGGGCTGAGGTTAAAGTCCGCCTAGGGAGATTAGAGTATCGGTCGA | 7.44 log2 normalized intensity
19 | AGGCCAAACAAAAATATGGACTTTGGAATTGCCTAGGGAGATTAGAGTATCGGTCGA | 8.4 log2 normalized intensity
20 | GGGATGGACTTTGGCCCTCAGCCCAATGTGGCCTAGGGAGATTAGAGTATCGGTCGA | 7.1 log2 normalized intensity
21 | GACCTCTGCCCTTCCACCCACTTTATCTTCGCCTAGGGAGATTAGAGTATCGGTCGA | 3.59 log2 normalized intensity
22 | ACCGTAAATGCATTATTGCACTGTGCTTTGGCCTAGGGAGATTAGAGTATCGGTCGA | 1.3 log2 normalized intensity
23 | CAATAAGCAATACATTGAACTTTGAACACCGCCTAGGGAGATTAGAGTATCGGTCGA | 7.99 log2 normalized intensity
24 | TTGATTTAACATTTGTGATCTGGCACAAATGCCTAGGGAGATTAGAGTATCGGTCGA | 0.366 log2 normalized intensity
25 | TTCTCTGTGACCTTTGGAAGGTGGGGGAGGGCCTAGGGAGATTAGAGTATCGGTCGA | 4.92 log2 normalized intensity
26 | GATGATCATGGCTCACTGCACCTTGACCTCGCCTAGGGAGATTAGAGTATCGGTCGA | 8.12 log2 normalized intensity
27 | CAAGGGTCAGTTCATTAAAAAAAAAAAAAAGCCTAGGGAGATTAGAGTATCGGTCGA | 0.208 log2 normalized intensity
28 | TTACTTTTGCAAGGTTTGTTCTTATCATGCGCCTAGGGAGATTAGAGTATCGGTCGA | 0.712 log2 normalized intensity
